# The supplement of paper PMC10849652
# The full data set covers some 8,800 targets. This sample favours those with a hit. About 0.5% of all pairs of compound and target were hits. A number with no mark means an inactive call.
# What was measured:
# Test in all cases: log2 fold change, soluble protein after heating vs DMSO (PISA); higher = thermal stabilisation; K562 lysate, 10 uM; active = over 0.2 and 3.5 SD of the protein, either way, in both replicates (recomputed)
# [1] = compound: COC(=O)N[C@@H](C)CNc1nccc(-c2cn(C(C)C)nc2-c2cc(Cl)cc(NS(C)(=O)=O)c2F)n1 [encorafenib]
# Summary of the method: (§1)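 Values give the log-two fold change in thermal stability against solvent controls, from duplicates. Crude K562 extract at 1 mg/mL protein, made by dounce homogenisation in PBS pH 7.4 with 1 mM MgCl2, was treated with 10 μM compound for 30 min. After 3 min heating across 48°C-58°C, aliquots were pooled, adjusted to 0.5% NP-40 at 4°C and centrifuged at 21,000xg for 90 min. The supernatant was measured by TMTpro 16plex LC-MS/MS with channel sums equalised.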
# [2] = compound: COC(=O)[C@H](CCSC)NC(=O)C1=C(C=C(C=C1)NC[C@H](CS)N)C2=CC=CC=C2
# Summary of the method: as §1
# [3] = compound: COc1cc2nc(-c3cc(F)ccc3O)nc(N[C@@H]3CNC[C@H]3C(C)(C)O)c2cc1OC
# Summary of the method: as §1
# [4] = compound: CN1CCc2c(c3ccccc3n2Cc2ccc(C(=O)NO)cc2)C1 [Tubastatin A]
# Summary of the method: as §1
# [5] = compound: CNC(=O)c1ccc(Nc2ncc(C(F)(F)F)c(NCc3nccnc3N(C)S(C)(=O)=O)n2)cc1 [defactinib]
# Summary of the method: as §1
# [6] = compound: CNc1nc(-c2ccc3c(N)n[nH]c3c2)cc(N2C[C@@H](C(=O)NC3CCCCC3)CC[C@H]2C)n1
# Summary of the method: as §1
# [7] = compound: COc1cc(Nc2ncc3c(n2)-c2ccc(Cl)cc2C(c2c(F)cccc2OC)=NC3)ccc1C(=O)O [alisertib]
# Summary of the method: as §1
# [8] = compound: COc1cc2ncnc(Nc3ccc(F)c(Cl)c3)c2cc1OCCCN1CCOCC1 [gefitinib]
# Summary of the method: as §1
# [9] = compound: CN1CC[C@H](c2c(O)cc(O)c3c(=O)cc(-c4ccccc4Cl)oc23)[C@H](O)C1 [alvocidib]
# Summary of the method: as §1
# [10] = compound: CNC(=O)C1=CC=CC=C1NC2=NC(=NC=C2Cl)NC3=C(C=C(C=C3)N4CCOCC4)OC
# Summary of the method: as §1
# Sequence of UniProt P00519 (P00519 whole entry, looked up): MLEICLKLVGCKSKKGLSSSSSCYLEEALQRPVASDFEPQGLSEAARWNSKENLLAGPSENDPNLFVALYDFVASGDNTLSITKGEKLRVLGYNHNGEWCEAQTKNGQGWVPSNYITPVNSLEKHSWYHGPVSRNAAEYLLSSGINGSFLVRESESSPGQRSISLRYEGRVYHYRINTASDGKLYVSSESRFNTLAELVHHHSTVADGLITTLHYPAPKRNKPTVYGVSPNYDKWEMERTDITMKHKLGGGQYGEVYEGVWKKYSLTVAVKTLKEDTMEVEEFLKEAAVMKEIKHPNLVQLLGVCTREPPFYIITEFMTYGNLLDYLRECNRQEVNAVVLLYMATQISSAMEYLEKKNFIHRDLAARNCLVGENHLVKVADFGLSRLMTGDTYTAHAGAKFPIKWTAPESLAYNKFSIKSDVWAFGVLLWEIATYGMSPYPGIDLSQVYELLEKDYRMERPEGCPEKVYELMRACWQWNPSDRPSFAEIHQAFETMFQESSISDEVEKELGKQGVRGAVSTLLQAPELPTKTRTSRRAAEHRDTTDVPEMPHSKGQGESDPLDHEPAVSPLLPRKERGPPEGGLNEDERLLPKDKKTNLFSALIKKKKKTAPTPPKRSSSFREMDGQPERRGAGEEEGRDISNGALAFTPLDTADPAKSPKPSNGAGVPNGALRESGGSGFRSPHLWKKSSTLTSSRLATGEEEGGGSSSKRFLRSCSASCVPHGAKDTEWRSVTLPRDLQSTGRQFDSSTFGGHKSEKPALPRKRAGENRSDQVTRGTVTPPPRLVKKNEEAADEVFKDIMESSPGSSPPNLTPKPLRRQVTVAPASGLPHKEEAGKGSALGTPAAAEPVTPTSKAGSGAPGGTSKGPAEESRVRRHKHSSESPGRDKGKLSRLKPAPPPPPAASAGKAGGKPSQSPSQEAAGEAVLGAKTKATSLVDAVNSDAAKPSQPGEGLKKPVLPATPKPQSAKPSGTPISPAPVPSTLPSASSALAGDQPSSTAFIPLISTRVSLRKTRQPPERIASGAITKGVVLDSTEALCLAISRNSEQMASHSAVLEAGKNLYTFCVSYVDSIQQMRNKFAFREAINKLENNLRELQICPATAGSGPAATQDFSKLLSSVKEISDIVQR
# Sequence of UniProt Q9BXX3 (Q9BXX3 whole entry, looked up): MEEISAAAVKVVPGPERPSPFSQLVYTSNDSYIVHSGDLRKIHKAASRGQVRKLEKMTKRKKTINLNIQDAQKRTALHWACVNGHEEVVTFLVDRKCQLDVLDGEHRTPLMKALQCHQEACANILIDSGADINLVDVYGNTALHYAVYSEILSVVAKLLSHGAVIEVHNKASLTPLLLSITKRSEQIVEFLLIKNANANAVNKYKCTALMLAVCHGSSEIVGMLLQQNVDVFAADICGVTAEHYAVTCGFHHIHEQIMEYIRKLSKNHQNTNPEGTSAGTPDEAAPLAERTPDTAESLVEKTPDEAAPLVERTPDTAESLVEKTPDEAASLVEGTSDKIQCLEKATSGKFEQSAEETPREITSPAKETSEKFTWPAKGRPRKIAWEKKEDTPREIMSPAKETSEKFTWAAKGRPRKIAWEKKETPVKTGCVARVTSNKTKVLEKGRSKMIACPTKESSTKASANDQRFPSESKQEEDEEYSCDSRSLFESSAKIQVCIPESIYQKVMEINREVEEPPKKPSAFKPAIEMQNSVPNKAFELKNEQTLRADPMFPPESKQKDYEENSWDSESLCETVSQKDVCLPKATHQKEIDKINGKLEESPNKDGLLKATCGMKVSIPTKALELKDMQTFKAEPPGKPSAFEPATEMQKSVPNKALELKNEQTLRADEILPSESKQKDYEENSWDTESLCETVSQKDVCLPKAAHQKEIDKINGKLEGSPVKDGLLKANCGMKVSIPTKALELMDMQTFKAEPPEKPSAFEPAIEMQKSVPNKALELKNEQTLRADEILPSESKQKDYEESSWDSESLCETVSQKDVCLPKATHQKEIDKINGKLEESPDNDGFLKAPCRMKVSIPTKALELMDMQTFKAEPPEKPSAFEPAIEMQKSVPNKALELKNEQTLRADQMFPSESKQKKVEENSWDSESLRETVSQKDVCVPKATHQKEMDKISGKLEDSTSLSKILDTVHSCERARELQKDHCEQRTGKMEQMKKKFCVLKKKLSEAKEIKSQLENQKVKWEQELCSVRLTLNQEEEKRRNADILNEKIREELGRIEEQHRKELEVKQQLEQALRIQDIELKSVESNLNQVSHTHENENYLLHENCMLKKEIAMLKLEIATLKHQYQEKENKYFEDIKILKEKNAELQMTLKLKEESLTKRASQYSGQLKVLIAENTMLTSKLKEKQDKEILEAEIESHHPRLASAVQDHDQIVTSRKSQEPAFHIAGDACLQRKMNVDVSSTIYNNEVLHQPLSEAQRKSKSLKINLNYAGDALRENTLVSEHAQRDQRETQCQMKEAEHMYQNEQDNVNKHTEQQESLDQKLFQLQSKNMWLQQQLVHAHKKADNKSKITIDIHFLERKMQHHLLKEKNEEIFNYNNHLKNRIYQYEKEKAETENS
# Sequence of UniProt P78536 (P78536 whole entry, looked up): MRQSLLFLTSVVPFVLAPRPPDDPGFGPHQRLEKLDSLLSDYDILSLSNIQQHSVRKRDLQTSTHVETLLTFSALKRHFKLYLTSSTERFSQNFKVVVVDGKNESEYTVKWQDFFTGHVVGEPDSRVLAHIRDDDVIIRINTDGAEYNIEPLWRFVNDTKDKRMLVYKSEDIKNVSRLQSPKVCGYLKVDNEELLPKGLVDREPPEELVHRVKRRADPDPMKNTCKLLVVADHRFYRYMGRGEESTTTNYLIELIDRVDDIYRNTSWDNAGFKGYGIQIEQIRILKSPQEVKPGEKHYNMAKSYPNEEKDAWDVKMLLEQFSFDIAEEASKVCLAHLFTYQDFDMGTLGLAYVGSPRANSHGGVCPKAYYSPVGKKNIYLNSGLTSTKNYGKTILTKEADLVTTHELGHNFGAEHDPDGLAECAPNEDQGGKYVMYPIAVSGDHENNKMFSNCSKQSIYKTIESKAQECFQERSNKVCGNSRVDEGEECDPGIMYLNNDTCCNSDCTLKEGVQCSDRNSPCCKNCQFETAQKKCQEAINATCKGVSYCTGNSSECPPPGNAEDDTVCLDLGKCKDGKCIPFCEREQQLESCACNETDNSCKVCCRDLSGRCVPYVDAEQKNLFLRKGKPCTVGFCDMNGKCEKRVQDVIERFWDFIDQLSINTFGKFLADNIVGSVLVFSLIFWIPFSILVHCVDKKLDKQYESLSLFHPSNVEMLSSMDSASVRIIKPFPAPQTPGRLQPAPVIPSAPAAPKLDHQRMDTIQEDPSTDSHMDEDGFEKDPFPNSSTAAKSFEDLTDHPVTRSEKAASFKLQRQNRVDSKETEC
# Sequence of UniProt P35611 (P35611 whole entry, looked up): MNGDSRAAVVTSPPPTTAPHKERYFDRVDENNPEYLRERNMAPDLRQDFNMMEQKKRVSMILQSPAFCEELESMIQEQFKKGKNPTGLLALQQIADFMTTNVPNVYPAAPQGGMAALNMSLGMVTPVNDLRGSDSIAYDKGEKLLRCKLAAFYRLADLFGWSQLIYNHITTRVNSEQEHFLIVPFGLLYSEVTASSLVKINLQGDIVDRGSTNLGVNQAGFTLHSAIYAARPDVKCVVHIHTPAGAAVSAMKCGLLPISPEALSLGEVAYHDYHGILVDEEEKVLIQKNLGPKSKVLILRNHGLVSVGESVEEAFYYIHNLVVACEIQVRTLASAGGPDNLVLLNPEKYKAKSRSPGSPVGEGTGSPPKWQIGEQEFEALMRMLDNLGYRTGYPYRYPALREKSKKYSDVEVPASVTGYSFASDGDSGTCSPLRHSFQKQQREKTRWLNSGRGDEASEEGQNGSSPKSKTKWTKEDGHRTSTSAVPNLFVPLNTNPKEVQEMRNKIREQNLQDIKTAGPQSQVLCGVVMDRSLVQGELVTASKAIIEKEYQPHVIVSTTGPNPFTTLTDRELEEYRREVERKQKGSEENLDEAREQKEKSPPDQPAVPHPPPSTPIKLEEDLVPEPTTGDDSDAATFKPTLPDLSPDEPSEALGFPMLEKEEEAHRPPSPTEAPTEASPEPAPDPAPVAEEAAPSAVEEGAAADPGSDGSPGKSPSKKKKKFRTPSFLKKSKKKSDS
# Sequence of UniProt P14621 (P14621 whole entry, looked up): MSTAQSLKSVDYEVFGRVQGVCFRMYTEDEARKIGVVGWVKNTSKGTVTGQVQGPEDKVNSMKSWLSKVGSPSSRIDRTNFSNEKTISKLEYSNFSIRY
# Sequence of UniProt Q3SXY8 (Q3SXY8 whole entry, looked up): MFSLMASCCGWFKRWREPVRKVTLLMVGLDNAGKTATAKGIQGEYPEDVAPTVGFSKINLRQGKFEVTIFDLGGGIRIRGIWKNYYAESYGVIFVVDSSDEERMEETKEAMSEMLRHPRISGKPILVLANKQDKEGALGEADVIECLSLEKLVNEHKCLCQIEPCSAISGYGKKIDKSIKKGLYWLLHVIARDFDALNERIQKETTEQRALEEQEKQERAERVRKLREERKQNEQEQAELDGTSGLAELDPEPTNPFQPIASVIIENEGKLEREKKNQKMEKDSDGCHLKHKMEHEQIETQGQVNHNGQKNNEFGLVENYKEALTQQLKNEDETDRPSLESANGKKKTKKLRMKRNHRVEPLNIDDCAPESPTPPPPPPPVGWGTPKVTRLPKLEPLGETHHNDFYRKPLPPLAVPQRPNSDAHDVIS
# Sequence of UniProt P27216 (P27216 whole entry, looked up): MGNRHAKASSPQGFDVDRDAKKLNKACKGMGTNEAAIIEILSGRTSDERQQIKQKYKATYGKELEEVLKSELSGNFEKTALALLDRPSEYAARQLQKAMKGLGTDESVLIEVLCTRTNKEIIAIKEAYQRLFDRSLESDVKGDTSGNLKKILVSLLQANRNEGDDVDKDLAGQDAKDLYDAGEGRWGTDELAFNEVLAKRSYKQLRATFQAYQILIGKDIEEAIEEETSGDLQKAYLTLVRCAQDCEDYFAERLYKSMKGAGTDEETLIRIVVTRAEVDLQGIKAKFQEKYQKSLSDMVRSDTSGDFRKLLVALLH
# Sequence of UniProt Q9P1F3 (Q9P1F3 whole entry, looked up): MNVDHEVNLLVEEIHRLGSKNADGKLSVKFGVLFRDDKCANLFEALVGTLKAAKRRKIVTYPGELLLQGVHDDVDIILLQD
Target,log2 fold change [1],log2 fold change [2],log2 fold change [3],log2 fold change [4],log2 fold change [5],log2 fold change [6],log2 fold change [7],log2 fold change [8],log2 fold change [9],log2 fold change [10]
ABI1 isoform 6 (UniProt Q8IZP0),-0.212,0.114,0.023,,,,,,,
ARHGEF2 (UniProt V9GYF0),-0.035,0.014,0.112,-0.07,-0.211,0.082,-0.083,0.229,,
ACYP2 (UniProt P14621),,,-0.009,-0.021,0.329 (active),,-0.096,-0.02,0.084,0.007
ANKRD40 (UniProt Q6AI12),0.04,-0.109,,-0.164,0.095,0.101,-0.188,-0.089,0.084,0.08
ABL1 isoform 2 (UniProt P00519),0.039,0.071,-0.011,-0.091,-0.023,-0.011,0.019,,,0.044
ALDH3A1 (UniProt P30838),,,0.165,0.366,,-0.138,,,-0.218,-0.065
ANKRD30A (UniProt Q9BXX3),0.053,0,1.45 (active),-0.294,,0.017,-0.009,-0.03,-0.148,
ADAM17 (UniProt P78536),0.09,0.109,,0.063,0.005,0.04,-0.048,0.031,-0.066,0.011
ALDH18A1 isoform 2 (UniProt P54886),,,,-0.06,0.016,-0.139,,,,
ABHD13 (UniProt Q7L211),0,0.006,-0.019,,0.022,-0.051,0.023,0.06,-0.225,
ACTG1 (UniProt K7EM38),-0.286,0.142,0.099,,,,,,,
AP3D1 isoform 2 (UniProt O14617),,,0.087,,0.078,,0.093,0.111,0.25,-0.06
"ACAT1, A0A5F9ZHJ0",,,,0.081,,,-0.035,-0.056,-0.023,
"ADK, A0A5F9ZH76",,,-0.063,,,,0.008,0.072,,
ANXA2 (UniProt H0YL33),,,0.005,0.109,,0.222,0.001,0.097,0.315,-0.177
AIF1L (UniProt Q9BQI0),0.06,-0.401 (active),0.001,-0.009,,0.164,0.095,0.035,0.083,0.073
ACVR1 (UniProt Q04771),,,,,,-0.056,0.069,0.158,0.086,
ADD1 isoform 4 (UniProt P35611),-0.034,0,0.094,0.303,0.071,0.051,,,-0.397,-0.081
ANKRD10 (UniProt Q9NXR5),,,0.035,-0.037,0.012,-0.016,-0.018,-0.047,0.003,0.018
ARL13B (UniProt Q3SXY8),,,0,0.018,-0.025,-0.102,,,0.182,0.165
ANXA13 isoform 2 (UniProt P27216),,,0.034,-0.072,-0.036,-0.369,0.047,0.085,-0.121,-0.059
ABRACL (UniProt Q9P1F3),,,-0.081,,,0.166,0.091,-0.207,-0.016,0.121
ANKRD44 isoform 2 (UniProt Q8N8A2),-0.048,0.103,0.119,,-0.129,,0.2,0.169,-0.688,0.075
